High-throughput results: PubChem, several laboratories
HSP90 inh = HSP90 refolding inhibition in rabbit reticulocyte lysate | AID 1789 | inhibition, % at 5.6 µM | luciferase refolding luminescence, 3 h | 0.91% of 290,000 active;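 active = inhibition above the screen-wide mean plus 3 SD, computed separately per campaign, cut at about 16% in these data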;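 also: inhibitors lower the luminescence because luciferase stays unfolded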
LGR2 antag = blocks bursicon-induced cAMP signaling via Drosophila LGR2; inhibition, % at 9.99 µM; AID 720647; 0.35% of 380,000 active; HEK293 LGR2, CRE-luciferase, bursicon-stimulated, 4 h;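 active = drop in luminescence signal, shown as inhibition above about 50% in the replicate tests, limit read from the data, passing the limit was not always enough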;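 also: agonist challenge used bursicon conditioned medium at about half maximal strength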
SENP6 block = blocks the human protease SENP6; 1.8% of 330,000 active; Q9GZR1; inhibition, % at 10 µM; Recombinant SENP6 catalytic domain, aminoluciferin luminescence;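 active = inhibition above about 50% at the single tested dose, limit read from the data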
SENP8 block-1 = inhibitors of human SENP8 protease; Q96LD8; 1.2% of 330,000 active; purified SENP8, Z-RLRGG-aminoluciferin cleavage, luminescence; inhibition, % at 10 µM; in the data active = inhibition above about 50%
SENP8 block-2 = inhibitors of human SENP8 protease; 0.64% of 360,000 active; inhibition, % at 20 µM; recombinant SENP8, Nedd8 substrate fluorescence; AID 602440; Q96LD8; in the data active = inhibition mostly above about 40%, no sharp cut-off; inactive = mostly below about 27%
SENP7 block = SENP7 protease inhibition; Q9BQF6; recombinant SENP7, Z-RLRGG-aminoluciferin luminescence, 40 min; inhibition, % at 5 µM; 1.5% of 330,000 active; AID 434973;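 active = inhibition above about 50% at the single test dose, limit read from the data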
HSP90 inh confirm = confirmation of HSP90 inhibitors. shares compounds with HSP90 inh. rabbit reticulocyte lysate, luciferase refolding luminescence, 3 h. inhibition, % at 5.9 µM. 64% of 2,300 active; in the data active = inhibition above about 18%
FLuc counter = firefly luciferase inhibition, HSP90 counter-screen; 48% of 2,300 active; purified native firefly luciferase, luminescence; shares compounds with HSP90 inh; AID 1847; inhibition, % at 5.9 µM;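 active = inhibition above the mean inhibition of all tested sample wells plus 3 SD, cut at about 10% in these data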
Target sequence (P08659 whole entry, looked up): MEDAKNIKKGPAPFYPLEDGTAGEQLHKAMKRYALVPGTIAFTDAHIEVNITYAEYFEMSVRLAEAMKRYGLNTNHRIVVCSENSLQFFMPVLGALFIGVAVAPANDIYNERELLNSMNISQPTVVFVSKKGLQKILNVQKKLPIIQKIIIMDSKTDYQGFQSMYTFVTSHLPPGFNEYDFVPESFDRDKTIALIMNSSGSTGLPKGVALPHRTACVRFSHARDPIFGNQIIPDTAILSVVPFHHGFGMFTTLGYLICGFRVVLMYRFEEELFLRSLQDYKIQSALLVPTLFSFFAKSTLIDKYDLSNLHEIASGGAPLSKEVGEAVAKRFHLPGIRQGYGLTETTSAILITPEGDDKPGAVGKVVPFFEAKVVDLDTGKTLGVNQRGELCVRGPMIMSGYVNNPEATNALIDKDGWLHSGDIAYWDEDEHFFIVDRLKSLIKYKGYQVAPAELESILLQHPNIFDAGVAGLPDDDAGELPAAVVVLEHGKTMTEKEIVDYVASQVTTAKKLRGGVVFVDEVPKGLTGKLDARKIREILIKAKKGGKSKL
Each line names hits and unclear results; the compound was inactive in the other large screens (follow-up assays come after a bar, where shown). In the library only some 2.3% were active in any assay of this set; here they are far more common.

c1ccc(-c2nc(-c3cccs3)[nH]c2-c2ccccc2)cc1	none
C[C@H]1CN([C@@H](C)CO)C(=O)c2cc(NC(=O)c3ccncc3)ccc2O[C@@H]1CN(C)CC1CCCCC1	none (no result: HSP90 inh, SENP6 block, SENP8 block-1, SENP8 block-2, SENP7 block)
O=C(O)c1cccc(NS(=O)(=O)c2ccc3c(c2)C(=O)c2ccccc2C3=O)c1	HSP90 inh 22 | HSP90 inh confirm inactive | FLuc counter inactive
Cc1nn(CC#N)c(=O)n1-c1ccc(Cl)cc1	none
CN(C(=O)CSc1nnc(-c2ccccc2)o1)c1c(N)n(Cc2ccccc2)c(=O)[nH]c1=O	HSP90 inh 19 | HSP90 inh confirm inactive | FLuc counter inactive
O=C(NNC(=S)NC(=O)c1cccnc1)c1ccc(F)cc1	HSP90 inh 28 | HSP90 inh confirm inactive | FLuc counter inactive
Cc1c(C(=O)Nc2ccc3c(c2)OCCO3)cnn1C	HSP90 inh 35 | HSP90 inh confirm 57 | FLuc counter 60
O=C(N/N=C\c1ccc(F)cc1)c1ccc(F)cc1	none
CCCc1ccc(OCc2ccc(C(=O)N3CCSCC3)o2)cc1	HSP90 inh 51.7 | HSP90 inh confirm 55.4 | FLuc counter inactive
COc1ccccc1/C=N\N=C(\N)c1ccccn1	HSP90 inh 25.1 | HSP90 inh confirm inactive | FLuc counter inactive
COC(=O)CCCC1=CC2=CC(=O)C(C)(OC(=O)c3cccs3)C(=O)C2=CN1C1CCCCC1 (stereo not drawn)	none (no result: HSP90 inh)
COc1ccc2c3c([nH]c2c1)[C@@H](CO)N(C(=O)c1ccncc1)CC31CN(C(=O)CC2CC2)C1	none (no result: HSP90 inh, SENP6 block, SENP8 block-1, SENP8 block-2, SENP7 block)
O=C(Nc1cccc(-c2nc3ncccc3o2)c1)c1sc2ccccc2c1Cl	HSP90 inh 20 (no result: LGR2 antag) | HSP90 inh confirm inactive | FLuc counter inactive
COc1ccc(OCc2cccc(C(=O)Nn3cc([N+](=O)[O-])cn3)c2)cc1	HSP90 inh 18, LGR2 antag 99 | HSP90 inh confirm 62 | FLuc counter 28
Cc1ccc(/C=C/c2nnc(-c3ccc(C)cc3)o2)cc1	HSP90 inh 32 | HSP90 inh confirm inactive | FLuc counter inactive
CCC(=O)N(C)C[C@H]1Oc2cc(-c3ccccc3F)ccc2S(=O)(=O)N([C@@H](C)CO)C[C@@H]1C	none (no result: HSP90 inh, SENP6 block, SENP8 block-1, SENP8 block-2, SENP7 block)
Cc1nc2sc(-c3ccccc3)cc2c(=O)n1N	HSP90 inh 19, LGR2 antag 81, SENP6 block 95, SENP8 block-1 96, SENP7 block 99 | HSP90 inh confirm 77 | FLuc counter 66
Cc1oc2cc3c(C(=O)N4CCCCC4)c(C)oc3cc2c1C(=O)N1CCCCC1	HSP90 inh 74 | HSP90 inh confirm 68 | FLuc counter 33
COc1cc(OC)cc(C2C(C#N)=C(N)Oc3n[nH]c(-c4cccnc4)c32)c1 (stereo not drawn)	HSP90 inh 17.6 | HSP90 inh confirm inactive | FLuc counter inactive
CCOc1ccc(OCc2cccc(C(=O)N3CCOCC3)c2)cc1	HSP90 inh 61 (no result: LGR2 antag) | HSP90 inh confirm 70 | FLuc counter 73
Cc1noc(C)c1NC(=O)Nc1ccc2c(c1)CC(=O)N([C@@H](C)CO)C[C@@H](C)[C@H](CN(C)S(=O)(=O)c1ccc(Cl)cc1)O2	none (no result: HSP90 inh, SENP6 block, SENP8 block-1, SENP8 block-2, SENP7 block)
CC(=O)N1c2ccccc2Oc2cc3ccccc3cc21	HSP90 inh 21 | HSP90 inh confirm 47 | FLuc counter inactive
Cc1noc(C)c1NC(=O)N[C@H]1CC[C@H](CC(=O)N2CCN(C)CC2)O[C@H]1CO	none (no result: HSP90 inh, SENP6 block, SENP8 block-1, SENP8 block-2, SENP7 block)
CCOC(=O)c1c(NC(=O)c2ccccc2N(C)S(=O)(=O)c2ccccc2)sc2c1CCCC2	none (no result: LGR2 antag)
COc1ccc(C(=O)c2sc3nc(-c4ccccc4)ccc3c2N)cc1	none (no result: LGR2 antag)
COc1ccccc1-c1cnc2c(c1)C(=O)N([C@@H](C)CO)C[C@@H](C)[C@H](CN(C)Cc1cccc(F)c1)O2	none (no result: HSP90 inh, SENP6 block, SENP8 block-1, SENP8 block-2, SENP7 block)
CCCNC(=O)Nc1ccc2c(c1)C(=O)N(C)C[C@@H](OC)[C@@H](C)CN(C(=O)C1CCCCC1)[C@H](C)CO2	none (no result: HSP90 inh, SENP6 block, SENP8 block-1, SENP8 block-2, SENP7 block)
COc1cc(C2C(C#N)=C(N)Oc3n[nH]c(-c4cccs4)c32)cc(OC)c1O (stereo not drawn)	HSP90 inh 23.8 | HSP90 inh confirm inactive | FLuc counter inactive
Cc1nc(N)sc1-c1csc(Nc2ccc(S(N)(=O)=O)cc2)n1	HSP90 inh 60 | HSP90 inh confirm inactive | FLuc counter inactive
CN(CC(=O)NCc1ccncc1)S(=O)(=O)c1cc(Cl)ccc1Cl	HSP90 inh 53 | HSP90 inh confirm inactive | FLuc counter inactive
CCNc1ccc(C(=O)O)cc1N	HSP90 inh 55 | HSP90 inh confirm inactive | FLuc counter inactive
Cc1nc2c(-c3ccc(F)cc3)c(C)nn2c(C)c1CCC(=O)NCCN1CCOCC1	HSP90 inh 40 | HSP90 inh confirm inactive | FLuc counter inactive
C[C@@H]1CN([C@H](C)CO)C(=O)c2cccc(NC(=O)C3CCCCC3)c2O[C@@H]1CN(C)C(=O)Nc1ccc2c(c1)OCO2	none (no result: HSP90 inh, SENP6 block, SENP8 block-1, SENP8 block-2, SENP7 block)
CCOC(=O)c1oc2ccc(S(=O)(=O)N3CCC(C)CC3)cc2c1C	HSP90 inh 21 | HSP90 inh confirm inactive | FLuc counter inactive
O=C(COc1ccc(Cl)cc1Cl)NC(=O)N1CCCCC1	HSP90 inh 28 (no result: LGR2 antag) | HSP90 inh confirm 37 | FLuc counter 31
O=C(O)c1ccc(NCc2nc3ccccc3n2Cc2ccccc2)cc1	none
Cc1cc(NC(=O)NC(=O)c2ccc(F)cc2F)n[nH]1	HSP90 inh 23 (no result: LGR2 antag) | HSP90 inh confirm 39 | FLuc counter 26
Cc1ccc(C(=O)O/N=C(\N)c2ccc(Br)cc2)cc1	none (no result: LGR2 antag)
Cc1ccc(NC(=O)C2CCN(c3ncnc4c3nc3n4CCCCC3)CC2)nc1	HSP90 inh 34 | HSP90 inh confirm inactive | FLuc counter inactive
Cc1ccc(C(=O)CSc2nnnn2C(C)C)c(C)c1	HSP90 inh 56 (no result: LGR2 antag) | HSP90 inh confirm 79 | FLuc counter 72
C/C(=N\Nc1nc2ccccc2[nH]1)c1ccc(N2CCOCC2)cc1	HSP90 inh 19 | HSP90 inh confirm inactive | FLuc counter inactive
COc1ccc(O)c(C(=O)CC(=O)c2ccccc2)c1	HSP90 inh 24 (no result: LGR2 antag, SENP8 block-2) | HSP90 inh confirm inactive | FLuc counter inactive
C/C(=N\Nc1nncc2ccccc12)c1ccc(C(C)(C)C)cc1	none (no result: LGR2 antag)
Nc1ccc(CCc2nc3ccccc3o2)cc1	none (no result: LGR2 antag)
C[C@H](CO)N1C[C@H](C)[C@H](CN(C)Cc2ccc(Oc3ccccc3)cc2)Oc2ccc(NS(=O)(=O)c3cn(C)cn3)cc2C1=O	none (no result: HSP90 inh, SENP6 block, SENP8 block-1, SENP8 block-2, SENP7 block)
C[C@@H]1CN([C@@H](C)CO)S(=O)(=O)c2ccc(-c3cncnc3)cc2O[C@H]1CN(C)Cc1cccnc1	none (no result: HSP90 inh, SENP6 block, SENP8 block-1, SENP8 block-2, SENP7 block)
